Compounds with a hit are over-represented: about 7.6% of the library has one in this group of screens.
MCF10A rerep = inducers of DNA re-replication in MCF 10A breast cells; MCF 10A DNA re-replication, Hoechst nuclear intensity, 48 h; Potency, µM (highest dose often 46.1 µM), without a hit: at the top dose activity, positive = re-replication, usual class: activators; 350,000 tested, 2.9% active; also: potency is read from the fitted curve at half-maximal effect; % of control where 0% means no effect; nearly all actives have a fitted effect of over 50% in size
KB-V1 MDR tox = KB-V1 MDR subline cytotoxicity; KB-V1 MDR cells viability, CellTiter-Glo, 72 h; Potency, µM (highest dose often 46.1 µM), hits mostly cytotoxic; 400,000 tested, 3.4% active; also: potency is read from the fitted curve at half-maximal effect; % is scaled to controls: 0 for no effect and ±100 for the full control effect; nearly all actives have a fitted effect of over 60% in size
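Luminescent ATP read-out (CellTiter-Glo, 10 min) measures survival of drug-selected KB-V1 MDR cells after 72 h, 37 degrees C compound exposure. Medium: phenol-red-free DMEM, 10% FBS. Values from fitted concentration-response curves.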
SW480 rereplic = induces DNA re-replication in SW480 colon adenocarcinoma cells. SW480 DNA re-replication, Hoechst DNA content imaging, 48 h. Potency, µM (titrated, usually from 46.1 µM), without a hit: at the highest dose re-replication activation, actives largely listed as activators. 340,000 tested, 1.8% active; also: potency is read from the fitted curve at half-maximal effect; % of control where 0% means no effect; nearly all actives have a fitted effect of over 55% in size
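Image-based read-out: total Hoechst fluorescence of nuclei (405 nm excitation, 500-530 nm emission), with hits raising the fraction of high-intensity nuclei. SW480 colon cells incubated 48 hr with compounds at 37 C.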
KB-3-1 cytotox = kills parental KB-3-1 adenocarcinoma cells | KB-3-1 viability, CellTiter-Glo ATP luminescence, 72 h | Potency, µM (series often up to 46.1 µM), actives largely listed as cytotoxic | 400,000 tested, 1.4% active; also: potency is read from the fitted curve at half-maximal effect; % is scaled to controls: 0 for no effect and ±100 for the full control effect; nearly all actives have a fitted effect of over 60% in size
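Here the drug-naive KB-3-1 line serves as comparator for MDR sub-line selectivity; cells received compound titrations, 72 h at 37 °C, then CellTiter-Glo readout.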
KCNH2 WT inh = inhibitors of human wildtype KCNH2 potassium channel. Q12809. U2OS, BacMam KCNH2, thallium flux FluxOr; active compounds read low. activity change, % at 1.84 µM. 340,000 tested, 0.37% active. AID 720551;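 active = maximum activity change below -70%; inconclusive = maximum activity change between -70% and -50%; inactive = maximum activity change above -50%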; also: % is scaled to controls: 0 for no effect and ±100 for the full control effect
Target sequence (Q12809 whole entry, looked up): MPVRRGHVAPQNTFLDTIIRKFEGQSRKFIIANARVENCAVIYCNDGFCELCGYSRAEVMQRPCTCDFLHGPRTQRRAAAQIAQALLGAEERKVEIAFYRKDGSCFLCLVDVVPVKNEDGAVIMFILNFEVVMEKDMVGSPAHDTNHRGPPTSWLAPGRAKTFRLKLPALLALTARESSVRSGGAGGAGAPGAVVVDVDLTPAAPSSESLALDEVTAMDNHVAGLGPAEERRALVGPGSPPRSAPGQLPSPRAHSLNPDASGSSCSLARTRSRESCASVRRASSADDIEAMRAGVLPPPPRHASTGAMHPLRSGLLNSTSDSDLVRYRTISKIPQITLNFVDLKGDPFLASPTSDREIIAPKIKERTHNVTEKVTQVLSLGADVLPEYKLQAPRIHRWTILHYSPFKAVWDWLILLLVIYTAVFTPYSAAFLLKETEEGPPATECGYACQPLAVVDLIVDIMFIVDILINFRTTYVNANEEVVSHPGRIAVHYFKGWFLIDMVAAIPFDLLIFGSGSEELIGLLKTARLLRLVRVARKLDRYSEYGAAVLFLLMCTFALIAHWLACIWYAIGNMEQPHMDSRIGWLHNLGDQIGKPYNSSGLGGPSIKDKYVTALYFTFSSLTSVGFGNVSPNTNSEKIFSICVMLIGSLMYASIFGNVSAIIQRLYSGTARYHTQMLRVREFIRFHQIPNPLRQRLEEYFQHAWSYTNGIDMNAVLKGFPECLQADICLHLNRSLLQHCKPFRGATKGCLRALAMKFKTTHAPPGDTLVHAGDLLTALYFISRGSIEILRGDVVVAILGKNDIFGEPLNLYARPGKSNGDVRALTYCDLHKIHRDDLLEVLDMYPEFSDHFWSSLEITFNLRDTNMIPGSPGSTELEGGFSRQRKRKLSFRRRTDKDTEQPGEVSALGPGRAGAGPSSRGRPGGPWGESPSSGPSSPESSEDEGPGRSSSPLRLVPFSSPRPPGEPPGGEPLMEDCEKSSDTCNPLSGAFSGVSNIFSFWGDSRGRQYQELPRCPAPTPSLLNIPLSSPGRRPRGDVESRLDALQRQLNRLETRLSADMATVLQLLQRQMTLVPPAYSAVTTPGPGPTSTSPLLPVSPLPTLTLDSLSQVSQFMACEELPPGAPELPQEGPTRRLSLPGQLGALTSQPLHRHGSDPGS
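U2OS cells transduced with wild-type KCNH2 virus are loaded with FluxOr dye for 45 min, and thallium flux is measured in kinetic reads before and after stimulation buffer. Rate constants are normalized to DMSO controls.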
KCNH2 3.1 block = KCNH2 3.1 (human) potassium channel inhibition; 340,000 tested, 0.95% active; AID 720553; activity change, % (tested at about 1.8 µM); U2OS KCNH2 3.1, thallium flux FluxOr; active compounds read low;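 active = maximum activity change below -70%; inconclusive = maximum activity change from -70% to -50%; inactive = maximum activity change above -50%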;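 also: thallium influx rate constant from kinetic fluorescence after stimulation buffer; % is scaled to controls: 0 for no effect and ±100 for the full control effect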
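We transduce U2OS cells with the mutant 3.1 virus, culture them overnight, load FluxOr with Red40 quencher for 45 min, then add stimulation buffer and read kinetically for 2 min to derive a normalized rate constant.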
* = called active by the depositor; i = inactive; ? = inconclusive; . = no result given; [ ] = another dose, or the depositor's remark. Unless noted, calls follow the shape of the dose curve; as a rule, active = well fitted curve in the direction sought with a large enough effect; inconclusive = small, poorly fitted or top-dose-only effect, or another doubt; inactive = no such curve, though single readings can be large; an effect the other way counts as inactive or inconclusive.

SMILES | MCF10A rerep | KB-V1 MDR tox | SW480 rereplic | KB-3-1 cytotox | KCNH2 WT inh | KCNH2 3.1 block
Cc1ccc(NC2CCCN(C(=O)c3ccoc3C)C2)cc1C (stereo not drawn) | 3% | . | 0% | . | -24 | 15
CCSc1cnn(-c2ccccc2)c(=O)c1Cl | ? | i | ? | i | -7 | -13
O=S(=O)(Nc1cccc(-n2cnnn2)c1)c1ccc(F)cc1 | 1% | i | -60% | i | 0 | -24
CCCOc1ccccc1C1CC(=O)NC(C)=C1C(=O)OCC(C)C (stereo not drawn) | 17% | ? | 16% | i | 7 | -10
CCCCNc1cnn(-c2ccccc2)c(=O)c1Cl | -3% | i | -4% | i | 11 | -13
CCCSc1nnc(NC(=O)Nc2ccc(C)cc2)s1 | 10% | i | 19% | i | 2 | -2
COC(=O)N1CCCCC1c1cc(C(=O)Nc2ccccc2Cl)no1 (stereo not drawn) | . | i | . | i | . | .
Cc1ccc(Sc2ccc(/C=N/O)cc2[N+](=O)[O-])cc1 | 21µM* | i | ? | i | -9 | -1
COC(=O)c1cc(NC(=O)CN(c2ccccc2)S(=O)(=O)N(C)C)ccc1Cl | . | i | . | ? | . | .
CN(C)S(=O)(=O)c1cccc(NC(=S)N/N=C/C(c2ccccc2)c2ccccc2)c1 | 6% | 21µM* | 0% | i | 0 | 4
Oc1ccccc1Oc1c(F)c(F)nc(N2CCCC2)c1F | ? | i | 12% | i | -14 | 2
COc1ccc([C@H]2C[C@@H](n3cc(C4CC4)nn3)[C@H](O)CN2CC2CCCCC2)cc1 | . | ? | . | 16µM* | 5 | 1
CC(C)(C)NC(=O)CSCc1ccc(Br)cc1 | -7% | i | 27% | i | 7 | -5
CCCCn1c(N)c(N(CCOC)C(=O)COC(=O)C(C)Oc2ccc(Cl)cc2)c(=O)[nH]c1=O (stereo not drawn) | -2% | i | -5% | i | 6 | -4
CC(=O)Nc1ccc(NC(=O)CCCN2C(=O)c3ccccc3C2=O)cc1 | 0% | i | 1% | i | 3 | 12
CCOC(=O)CN1N=C(/C=C/c2ccc(C(C)C)cc2)CCC1=O | 2% | 2.3µM* | -5% | 7.3µM* | 3 | -17
O=C(CN1CCN(c2ccc(F)cc2)CC1)Nc1ccc(S(=O)(=O)N2CCOCC2)cc1 | 13% | i | 0% | i | 2 | 3
CCOCCCNC(=O)C1CCC(CNS(=O)(=O)c2cccc3nsnc23)CC1 (stereo not drawn) | -1% | 21µM* | -8% | i | -25 | 6
CC1CC(NC(=O)c2cc3c(=O)n4ccccc4nc3n2C)CC(C)(C)C1 (stereo not drawn) | 10µM* | ? | 10µM* | i | 4 | 1
CCn1c2ccccc2c2cc(NC(=O)COc3ccc(OC)cc3)ccc21 | 0% | i | -11% | i | -12 | -3
COc1cccc(CNc2ccc(N3CCC(C)CC3)cc2)c1OC | 8% | 21µM* | 8% | 21µM* | 11 | -5
CCCCOc1ccc(C(O)C(CN2CCCCC2)c2ccccc2)cc1 (stereo not drawn) | ? | i | ? | ? | 4 | -9
COc1ccc(NC(C)C(=O)Nc2ccc(C#N)cc2)cc1Cl (stereo not drawn) | 7% | 21µM* | -9% | i | -3 | 2
CCOC(=O)N1CCC(=NNS(=O)(=O)c2cccc([N+](=O)[O-])c2)CC1 | -18% | i | -3% | i | -1 | -71*

Screening results from PubChem.
